This note sets out measurements from PubChem BioAssay (NCATS).

Test [1] in a line: Drug repurposing screens with cells derived from glioblastoma tumor samples (AID 1345199). For activity, negative = cell killing: % is set by controls: 0 for no effect and ±100 for the full control effect. For all read-outs here: nearly all actives have a fitted effect of over 40% in size. Note: potency is the fitted concentration of half-maximal effect. The settings on record: GBM patient neurospheres viability, ATP luminescence, 48 h; for Potency: tumour line A. In a few lines:
(§1)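 Four patient lines of CD133+ GBM neurospheres were screened at several concentrations; hits were retested in those lines plus three slower-growing GBM lines, using 48-hour treatment and ATP-based viability.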

In test [2] the test system is astro (control astrocytes). The description is as above. As to conditions: viability, ATP luminescence, 48 h; series mostly up to 45.9 µM. In a few lines: as §1
For test [3], the target named is Nuclear receptor subfamily 1 group I member 2 (Rattus norvegicus) (UniProt Q9R1A7). In words: qHTS assay for small molecule activators of the rat pregnane X receptor (rPXR) signaling pathway (AID 651751; call rule not given here; note: 0% is about no effect). The settings on record: rPXR reporter cells, luciferase (One-Glo), 24 h.
Test [4] can be described thus: qHTS assay for small molecule activators of the human pregnane X receptor (PXR) signaling pathway (AID 720659; call rule not given here; note: 0% is about no effect). As to conditions: DPX-2 HepG2 CYP3A4-luciferase, 24 h; series mostly up to 92.3 µM.
Setting [5] is: at 45.9 µM (top of the series), tumour line B.
Where [6] appears, read: at 45.9 µM (top of the series), tumour line D.
Setting [7] is: at 46.1 µM (top of the series), tumour line C.
[8] abbreviates: at 21.2 µM (top of the series), tumour line B.
Setting [9] is: at 21.2 µM (top of the series), tumour line D.

Several values for one entry are separate records, joined by “and”; a condition that tells them apart may be missing. Identical values can stand only once. A number with no mark means an inactive call. Results filed as inconclusive are left out. Activity calls are given as the source filed them. Unless noted, calls come from the whole dose curve; as a rule, active = well fitted inhibition curve with a large enough effect; inconclusive = small, poorly fitted or top-dose-only effect; inactive = flat fitted curve, though single readings scatter.

Nuclear receptor subfamily 1 group I member 2 (Rattus norvegicus), sequence (Q9R1A7 whole entry, looked up): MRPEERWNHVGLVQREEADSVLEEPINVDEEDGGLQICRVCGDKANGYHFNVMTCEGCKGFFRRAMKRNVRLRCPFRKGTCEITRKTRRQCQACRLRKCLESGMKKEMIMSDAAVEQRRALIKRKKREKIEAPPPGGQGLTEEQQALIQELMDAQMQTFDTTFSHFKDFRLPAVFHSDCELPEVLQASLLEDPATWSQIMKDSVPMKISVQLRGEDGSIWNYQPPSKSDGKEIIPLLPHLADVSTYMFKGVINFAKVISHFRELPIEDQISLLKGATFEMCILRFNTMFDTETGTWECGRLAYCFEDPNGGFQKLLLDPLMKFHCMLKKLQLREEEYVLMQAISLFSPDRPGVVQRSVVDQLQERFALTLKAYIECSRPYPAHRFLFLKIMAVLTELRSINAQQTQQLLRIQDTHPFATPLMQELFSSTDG

As for `CCCCCCCCCCCCCCCCCC[N+](C)(C)CCC[Si](OC)(OC)OC`, the activity, negative = cell killing in test [1] (setting [5]) is -16.4%; in test [1] (setting [6]) it was -4.63%; in test [1] (setting [7]), -7.69%. Besides, in test [2], the Potency result was “inactive”.

On to `CN(C)CCC(O)(c1ccccc1)c1ccccc1Cl` (stereo not drawn), for which the activity, negative = cell killing in test [1] (setting [5]) is -11.1%; in test [1] (setting [7]), -17.6%. For the same compound, the Potency in test [1] was 11.2 µM (active). For the same compound, the Potency result in test [2] was “inactive”.

Consider `C#C[C@]1(O)CC[C@H]2[C@@H]3CCC4=C(CCC(=O)C4)[C@H]3CC[C@@]21C`, for which the activity, negative = cell killing in test [1] (at 20 µM (top of the series), tumour line C) was -4.47%; in test [1] (setting [8]), -8.06%; in test [1] (setting [9]) it was -3.97%. The Potency result in test [2] was “inactive”.

On to `CN(Cc1ccccc1)Cc1ccccc1`, for which the activity, negative = cell killing is -11.4% in test [1] (setting [5]), 6.3% in test [1] (setting [6]) and -21.1% in test [1] (setting [7]). Moreover, in test [2], the Potency result is “inactive”.

Consider `CC1=CC(=O)NS(=O)(=O)O1`, for which the figures for the activity, negative = cell killing in test [1] (setting [5]), in test [1] (setting [6]) and in test [1] (setting [7]) were -5.56%, 0.134% and -19.5%, respectively. In addition, in test [2], the Potency entry was “inactive”. Also, the max response in test [3] is 4.96% and 0.0631%. In addition, the result in test [4] was inactive.

As to `CCN(CC)CCOC(=O)c1cccnc1`, the values for the activity, negative = cell killing in test [1] (setting [5]), in test [1] (setting [6]) and in test [1] (setting [7]) were -9.24%, 9.6% and -9.84%, respectively. The Potency result in test [2] was “inactive”.

For `CCCCCCCCCCCC(=O)OC[C@@H](O)C1OC[C@H](O)[C@H]1O` (stereo partly drawn), the activity, negative = cell killing is -6.52% in test [1] (setting [5]), -10.2% in test [1] (setting [6]) and -22.6% in test [1] (setting [7]). Moreover, the Potency result in test [2] is “inactive”.

Take `CNCC(=O)N[C@@H](CCCN=C(N)N)C(=O)N[C@H](C(=O)N[C@@H](Cc1ccc(O)cc1)C(=O)N[C@H](C(=O)N[C@@H](Cc1cnc[nH]1)C(=O)N1CCC[C@H]1C(=O)N[C@@H](C)C(=O)O)C(C)C)C(C)C`: the activity, negative = cell killing is -7.12% in test [1] (setting [5]), -7.19% in test [1] (setting [6]) and -6.49% in test [1] (setting [7]). For the same compound, in test [2], the Potency entry was “inactive”.

Take `[O]=[Bi][O]C(=O)[O][Bi]=[O]`: the activity, negative = cell killing in test [1] (setting [5]) was -5.84%; in test [1] (setting [6]) it was -17.8%; in test [1] (setting [7]), 0.454%. Besides, in test [2], the Potency result is “inactive”.

`OCCN1CCN(CC/C=C2/c3ccccc3Sc3ccc(Cl)cc32)CC1`: the activity, negative = cell killing in test [1] (setting [8]) is -19.4%; in test [1] (setting [9]), -24.9%. The Potency result in test [2] was “inactive”.

Regarding `CCCCC/C=C\C/C=C\C/C=C\CCCCC(=O)O`, the values for the activity, negative = cell killing in test [1] (setting [5]), in test [1] (setting [6]) and in test [1] (setting [7]) were -11.2%, 2.8% and 1.83%, respectively. The Potency entry in test [2] was “inactive”.

As to `CC/C=C\C/C=C\C/C=C\C/C=C\C/C=C\CCCC(=O)O`, the figures for the activity, negative = cell killing in test [1] (setting [5]), in test [1] (setting [6]) and in test [1] (setting [7]) were -9.54%, -0.692% and -8.93%, respectively. Moreover, the Potency entry in test [2] is “inactive”.

Regarding `O=C(CCCCCCCCCCCCC1CCCC1)Nc1ccc(S(=O)(=O)c2ccc(NC(=O)CCCCCCCCCCCCC3CCCC3)cc2)cc1`, the activity, negative = cell killing in test [1] (setting [5]) was 0.38%; in test [1] (setting [6]) it was -17.2%; in test [1] (setting [7]), -32.4%. Further, in test [2], the Potency entry was “inactive”.

On to `Nc1ncnc2c1ncn2CCOCP(=O)(O)O`, for which the activity, negative = cell killing was 2.17% in test [1] (setting [5]), -1.17% in test [1] (setting [6]) and -21.5% in test [1] (setting [7]). Also, in test [2], the Potency result is “inactive”.

`COc1ccccc1N1CCN(CCCC(=O)c2ccc(F)cc2)CC1`: in test [1] (setting [5]), the activity, negative = cell killing was -16%. In test [1], the Potency was 10 µM (active). Besides, the Potency entry in test [2] is “inactive”.

`CCOc1cc(-c2nccc3cc(OC)c(OC)cc23)cc(OCC)c1OCC`: in test [2], the Potency entry was “inactive”.

Regarding `CC[C@@H](C(=O)[C@@H](C)[C@@H](O)[C@H](C)[C@@H]1O[C@@H]([C@@H](CC)C(=O)O)CC[C@@H]1C)[C@H]1O[C@]2(C=C[C@@H](O)[C@]3(CC[C@@](C)([C@H]4CC[C@](O)(CC)[C@H](C)O4)O3)O2)[C@H](C)C[C@@H]1C`, the Potency in test [2] was 7.94 µM (active).

For `O=C(O)Cc1nn(Cc2ccc(Br)cc2F)c(=O)c2ccccc12`, the figures for the activity, negative = cell killing in test [1] (setting [5]) and in test [1] (setting [6]) were -21.4% and -12.1%, respectively. In addition, the Potency result in test [2] is “inactive”.

As to `C[N@+]12CCCC[C@@H]1CCC(=C(c1cccs1)c1cccs1)C2`, the Potency entry in test [2] was “inactive”.

Turning to `C=C1CC[C@H](O)CC1=C/C=C1\CCC[C@]2(C)[C@@H]([C@H](C)CCCC(C)(C)O)CC[C@@H]12`, the Potency in test [2] was 20 µM (active).

Turning to `Cc1ccccn1`, the activity, negative = cell killing is -10.1% in test [1] (setting [5]) and -22.4% in test [1] (setting [7]). Besides, the Potency entry in test [2] was “inactive”.

Consider `N=C(N)n1cccn1`, for which the activity, negative = cell killing in test [1] (setting [5]) was -2.75%. For the same compound, the Potency entry in test [2] is “inactive”.

Regarding `CCC(=O)c1ccc2c(c1)N(CCCN1CCN(CCO)CC1)c1ccccc1S2`, in test [2], the Potency is 17.8 µM (active).

With `C=Cc1ccc(S(=O)(=O)O)cc1`, the activity, negative = cell killing in test [1] (setting [5]) is -6.14%; in test [1] (setting [6]) it was -2.96%. Further, the Potency entry in test [2] is “inactive”.

With `CCCCCCCCCCCCCCCCOCCOCCOCCOCCOCCOCCOCCOCCOCCOCCOCCOCCOCCOCCOCCOCCOCCOCCOCCOCCO`, in test [2], the Potency is 3.16 µM (active).

On to `CNC(C)CCC=C(C)C` (stereo not drawn), for which, in test [1] (setting [5]), the activity, negative = cell killing is -23.7%. The Potency in test [1] was 11.2 µM (active). The Potency entry in test [2] is “inactive”.

As to `CN(C)CCC=C1c2ccccc2C(C)(C)c2ccccc21`, in test [2], the Potency is 17.8 µM (active).

For the compound `O=c1n(CC2CO2)c(=O)n(CC2CO2)c(=O)n1CC1CO1` (stereo not drawn), the max response in test [3] is -7.41% and -4.4%. In test [4], the outcome was inactive.

Regarding `CN=C1C=CC(=C(c2ccc(N(C)C)cc2)c2ccc(N(C)C)cc2)C=C1`, in test [2], the Potency was 11.2 µM (active).

Regarding `O=C(CCCN1CCN2CCCC2C1)c1ccc(F)cc1` (stereo not drawn), the Potency entry in test [2] is “inactive”.

In the case of `CC(C)C[C@H](NC(=O)[C@@H](Cc1c[nH]c2ccccc12)NC(=O)[C@H](Cc1ccc(O)cc1)NC(=O)[C@H](CO)NC(=O)[C@H](Cc1c[nH]c2ccccc12)NC(=O)[C@H](Cc1cnc[nH]1)NC(=O)[C@@H]1CCC(=O)N1)C(=O)N[C@@H](CCCN=C(N)N)C(=O)N1CCC[C@@H]1C(=O)NCC(N)=O`, the figures for the activity, negative = cell killing in test [1] (setting [5]) and in test [1] (setting [7]) were -6.78% and -22.9%, respectively. Besides, the Potency result in test [2] was “inactive”.
